Hit rate of the full screen: of about 53,000 sequences, about 3,700 (7%) were called active. This excerpt belongs to a sample that is enriched for actives. Values without a mark were called inactive.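 How the source made its calls: active means gene knockdowns whose robust z-score for IL-1 alpha signal is at least 2 or at most -2, so actives lie on both sides; inactive means the rest.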

This assay in a line: Components of the Cytosolic LPS Sensing Pathway: Gene Identification via Genome-wide siRNA Screen. To be noted: RAW264.7 macrophages, IL-1a HTRF, actives lie on both sides, screened at 100 nM (by protocol), cells primed 5 h with Pam3CSK4 first. From the text: Non-canonical inflammasome activation by cytosolic LPS is a critical component of the host response to Gram-negative bacterial infection, however we lack a comprehensive understanding of the cellular processes that control this pathway. Here we describe a genome-wide siRNA screen to identify genes regulating the mouse macrophage IL-1 alpha response to cytosolic LPS.
RAW264.7 cells were maintained in complete DMEM media, comprising DMEM with 4.5 g/L glucose, 10% FBS (Gemini Bio-Products, West Sacramento, CA), 2 mM Glutamine (Lonza) and 20 mM HEPES (Lonza), hereafter complete DMEM.
The RNAi screen was conducted in 384-well format using the Ambion Silencer Mouse Genome siRNA Library (#4391425), which consists of three unique, nonoverlapping, nonpooled siRNAs for each of 17,000 gene targets. siRNA reagents ([…]) were stamped into 384-well white flat-bottom microplates (Corning, 3570) using a Velocity11 VPrep liquid handling system (Agilent) integrated into a BioCel robotic platform (Agilent) in columns 1-22, leaving columns 23-24 empty for negative (Ambion, Negative control #1) and positive (mouse Casp4) controls, respectively. The median value of each plate's negative control column was used to normalize sample wells, and the positive control was used to assess transfection efficiency and assay performance.
Lipofectamine RNAiMAX Transfection Reagent ([…]; Invitrogen) was added in […] serum-free, antibiotic-free media to plate wells using a Thermo Scientific Matrix WellMate and Microplate Stacker. Plates were incubated for 45 min at room temperature to allow for the sufficient formation of siRNA-lipid complexes. Cells were seeded at a density of 1x10^4 cells per well in 20 microL media containing 20% (vol/vol) FBS without antibiotics. The final concentration of siRNA in each well was 100 nM. Cells were cultured for 48h at 37 degrees C in 5% CO2 before addition of […] of TLR ligand Pam3CSK4 for 5 hours. The medium was then removed, replaced with […] growth media and cell were transfected with […] of LipidA and TransIT-TKO (Mirus) for 24 hour. At the end of the LipidA treatment, […] of supernatant was transferred to a 384 Greiner Bio-one non-binding low volume plate and […] of IL-1a HTRF reagent (Cisbio, 62MIL1APEH) was added and incubated at room temperature overnight. The plates were read on an EnVision plate reader (PerkinElmer). Cell viability was measured by adding 20ul Cell Titer Glo to the original plate and running a luminescence read on the EnVision. The quantified IL-1a signal for each siRNA gene-targeted well was divided by the median of the negative control wells and multiplied by 100 to achieve a negative control normalized value for each well/siRNA. This normalized value was then used to generate a robust z-score by first taking the log of each value and then by subtracting the median and dividing by the […].
(Time-resolved FRET reads energy transfer from a long-lived donor to a nearby acceptor.)
Regarding GGAAACAAGGAAGCAAUUATT against Psmd1, the z-score is -3.01 (active).

Turning to CAUAUUCCUUGCAUUACAATT against Taok3, the z-score is 0.929.

As to GGAGAGCAAGGAGAACCAATT against Itga7, the z-score is 1.35.

“GCACUGCUAUUUACAAAAATT against Tex16”: the z-score was -1.73.

For GGAGAGACUUGAGAUUGUCTT against Ptx3, the z-score is 0.245.

As for GCAAGACCCAAGAGUUACATT against Soat2, the z-score is -2.07 (active).

As for GGUUGUUGGUCUUCUGUGATT against Nme3, the z-score is -1.27.

On to GGCAAUGAAUUUAACAAUCTT against Zfp874a, for which the z-score is -0.351.

Consider GGUAUGCAACCUUGCCUUUTT against Coa3, for which the z-score is 0.945.

Regarding GCUGGAUGUGAAAAGAGCGTT against Aktip, the z-score was -0.00618.

For the sequence GCUGGAGACGUAUUUGUCCTT against Olfr294, the z-score is 2.17 (active).

For the sequence GAGUGUCCGAUAGACCGUUTT against Rbm4, the z-score was -0.429.

Turning to “GGGUGAAUUCUGUCUAUGUTT against Far1”, the z-score was 0.0586.

On to CGUACUUCAGCGAUUUAAATT against Exoc2, for which the z-score is 0.555.

For GGACAUAGAGAACAUCAUCTT against Cabp7, the z-score is 4.02 (active).

On to GGACAACAGCAAAACAUCUTT against Atoh1, for which the z-score was -0.757.

GGACCUGUCCAUCUUCAUCTT against Scn1b: the z-score was 3.87 (active).

As for CGUACCAUGGUCAAGACGUTT against Tpcn1, the z-score was 0.692.

Take GCCCUUUCAUCAAUAAUGUTT against Slc12a7: the z-score is -0.113.

Consider GGGCCACAGCUUAAUACUGTT against Ptov1, for which the z-score was 3.28 (active).

CGUGGACAUCGAUAUCACCTT against Slc26a8: the z-score is -0.737.

On to CAAGAAGGUCAUGUUAUUGTT against Olfr106-ps, for which the z-score is 0.495.

Turning to CCCUUGAUUAAGUGGAUUATT against Tgfa, the z-score was 1.19.

Take GGCGAGUUUAUAGAAGAAATT against Phf19: the z-score was 1.35.

GGUACUGGAAGAGGAGGUATT against Ppil3: the z-score was -0.507.

For GCAACGCAACAGCAUUCCUTT against Psmg1, the z-score was 1.34.

On to CCACCUUGGUCUAAUUUCUTT against Slitrk4, for which the z-score was -2.06 (active).

Take CGCAAUGCUGGAUUAUUUATT against Ceacam2: the z-score is 0.628.

For GGCCAAUAAUGUGUUUCGUTT against Cmpk2, the z-score was -0.632.

With GGACUUCAUCAACAACAUCTT against Nsmce1, the z-score is 0.459.

Consider CCUGCUCCUUACAUCUCGCTT against Foxred2, for which the z-score is 1.51.

Turning to GGCCAUUUCUAUGAAAUUATT against Olfr1016, the z-score is -2 (active).

GGAAGAAGAAGACCAGGGATT against Parvb: the z-score is -0.0188.

As to CCUCCUUACAAGUUGAAGCTT against Tmem59l, the z-score was -0.142.

In the case of GGAAAAACAGUGCAGAUGGTT against Smchd1, the z-score is 0.228.

On to GGCUGGUAUCUUUCAGAGUTT against Cox6c, for which the z-score is 2.2 (active).

For the sequence GGAAGAAAACAUUUAGCCCTT against Mmd2, the z-score was 0.504.

Consider GGAAAGACCUAAGCAAUUATT against Klhl28, for which the z-score was -0.287.

Take GCAGCUUCAAGAGAGCCAUTT against Rhbdl1: the z-score is -0.604.

As to CCAAAACAUUAACCUGAAGTT against Pla2g6, the z-score was -2.34 (active).

Regarding CGAUGCUGAUGUAUCAAAGTT against Phkb, the z-score was 1.48.

On to GGAUGUCCGGAAGAUGUUUTT against Celf3, for which the z-score was -0.284.

GGACAAGACUCUCAGUUCATT against Atpaf1: the z-score was 0.77.

On to CCAUCAGUAUUCACAACAATT against Usp42, for which the z-score was -3.12 (active).

Regarding GCCUAAGGAUCCUGGGUUATT against Orai3, the z-score was 1.43.

GGGUUAUCCGUAUGUUUUCTT against Olfr557: the z-score is 0.964.

GGCGAAUUGAAGGAGACCATT against Tmod3: the z-score was 2.54 (active).

As to “GGCCAGAAUGUAUAAAGCUTT against Mboat7”, the z-score was -1.

Turning to GCCGUGUUCAUGAAUAAACTT against Glce, the z-score is -0.392.

As for CCAACUAAGUGAAAUUCCATT against Aspn, the z-score is -1.26.

In the case of CCUUUGUAACUGGAAUUCUTT against Olfr197, the z-score is 1.74.

Regarding GGCUAAAUUAUUGCGCAAATT against C1qbp, the z-score was 2.34 (active).

Consider GGCCAUAUUAAGUAUGGAGTT against Fam118a, for which the z-score was -0.34.

As to GGAACAUUGGCAUCACGACTT against Acy1, the z-score was 0.901.

With GGAAACCUGCUCAUAGUGGTT against Olfr1188, the z-score was 0.54.

Turning to GGAAAGGAGAGGUGUGUUCTT against Asb7, the z-score is 0.431.

For GGACUUUGUGAAGGACUCUTT against Gatd1, the z-score was -2.56 (active).

As for CCAGGAACCUAUUGAAUCUTT against Plpp7, the z-score was 1.15.

On to CCUCCUCUCCUAAAUGCCUTT against Llcfc1, for which the z-score was -1.23.

For GCUACUUGUUGAGACCCAATT against Esr1, the z-score was -0.616.

With GGCCAUGCCUUUGUAUGCUTT against Tbc1d25, the z-score was -0.155.

With GGCAGGUUUUUGACAACUUTT against Fxyd4, the z-score is 3.2 (active).

Take GCUAUGACUUCAACGACUATT against Pcsk4: the z-score was -0.309.

In the case of GCGUAGACUUGAGGACUUATT against Uimc1, the z-score was -0.705.

For CCAAUUAUUAUCCAAGGGCTT against Slc16a6, the z-score is -0.0144.

Regarding GGAACACUGGAAAAAUGUUTT against Ldhc, the z-score was 0.176.

With GCUUCCUUAUUGACAAUGGTT against Rbm19, the z-score was 0.596.

For GGUCAUUGGUUCCUCCCUUTT against C2cd4c, the z-score is 2.59 (active).

Take GGCAGUUCUUAAGUAAUCATT against Fem1al: the z-score is 0.924.

With GGAAACAAGGGACUCUGUATT against Col4a4, the z-score is 0.906.

On to CGCUCUGUUAAUGCAGGAUTT against Papss1, for which the z-score is 3.22 (active).

As for CGCGAGGAAGUCGAGGUAUTT against Pax2, the z-score was 1.17.

With GGCAGUGCUGGCAACAAAUTT against Hsd3b5, the z-score was -0.884.

In the case of GGUUGUGCAAGAGUAUGAATT against Nphs2, the z-score was 0.316.

As for GGCCCACAAGAAGAACAAGTT against Zfp423, the z-score was 1.29.

As for GCUCUCACAGGAUAAGGCUTT against Cryga, the z-score was -0.126.

With GGAAGAUAUGAAGGGCUCATT against Mb, the z-score was -2.18 (active).

With GGCCGUGAUGCUAGAGAACTT against Zfp661, the z-score is 0.131.

Regarding GGGAGUGAAUGUUUCACAUTT against Tmem116, the z-score is -1.56.

Consider GGCCUAGUUCCAGUUAUGCTT against Olfr1093, for which the z-score is -1.41.

As to GGAUGGAUUACUGAAAGUUTT against Wdr35, the z-score is 0.715.

On to GGAUUUUAAACCUUAAGGUTT against Ssty1, for which the z-score is 0.49.

Turning to GGAAUUGGUCUAUAUGCGUTT against Il2ra, the z-score is -1.02.

Regarding GGUAGUGUCUAACUUCUGGTT against Zkscan17, the z-score is 2.13 (active).

CCUCAUCAAUCAGCCUAUGTT against Olfr1178: the z-score was -1.83.

As for GGCUCUCUGGAGAAUCAUGTT against Slc25a28, the z-score was 0.0751.

As to GGACUACCUAUGGUUAAAATT against Nup93, the z-score was -1.58.

As to CCUUAUGAGUCUUACGACUTT against Zfp326, the z-score was 1.15.

For the sequence GGCUUUCUUUGCCAUGACCTT against Copg1, the z-score was -2.93 (active).

Regarding GGUAAAAGCUACCAUUCAGTT against Ap2a2, the z-score is -0.947.

For the sequence GGUUGGAAUUGUGCAAUAATT against Fbxo48, the z-score is 0.164.

Turning to GCGAUUCUGUAAAGAGCGCTT against Nme1, the z-score was 1.9.

For GGACAAGCUGAAGACGCACTT against Zfp64, the z-score was 3.03 (active).

Take GGGAUUUGAGCAUCUUUCCTT against Lrrc40: the z-score was 0.571.

GGACUUUCGUCGUACUCGUTT against Terf1: the z-score was -1.73.

Take GCAGUGGUAGAACAUCCAATT against Bhmt2: the z-score is 0.585.

On to GGAGAUUGACAUUAGCAACTT against Rps6ka2, for which the z-score is 3.02 (active).

Turning to CCAUUGGUUUUGAGGAUAUTT against Pomp, the z-score is -1.18.

With CCAUUCUGAAUCUCUAAUCTT against Pigw, the z-score is 0.134.

Consider GAGUGUUUCAGAUUCUUCATT against Klra8, for which the z-score was 0.329.

Take GGCGACAAGCAACUUAUAATT against Mgat4c: the z-score is 3.25 (active).

As to GCUCAUAAUUACAUCACCATT against H3c15, the z-score is -1.22.

As for GCCCUUAAAACAUAACCACTT against Fgf9, the z-score is 0.615.

Consider GCGACAUCACAAGAAUCGATT against Fancd2, for which the z-score was -0.979.

Regarding GGAGGCAUGAUAAGCUUCGTT against Pmm1, the z-score is -0.425.

For the sequence GGCAUCCACCCUAAGGUCATT against Keap1, the z-score is 1.03.

With CCACAGAAUAAGACAAUAUTT against Fbxo34, the z-score was -3.03 (active).

For CUUUAUGGGUCGUGGAGGATT against Hnrnpa3, the z-score was -1.12.

The values are drawn from PubChem BioAssay AID1508600 (Functional Genomics Laboratory (NCATS/FGL), 2020).
